# According to PubChem BioAssay (NCATS):
# Records with an inconclusive call do not appear. Calls of active or inactive are those of the source. Calls follow the shape of the dose curve; as a rule, active = well fitted inhibition curve with a large enough effect; inconclusive = small, poorly fitted or top-dose-only effect; inactive = no such curve, though single readings can be large or run the other way. Residues, ends and D or L forms follow the SMILES beside them.
# Assay: BET inhibitor-based combinations targeting novel dependencies in MECOM-rearranged (r) AML: UCSD-AML1 cell line (AID 2202235); also: nearly all actives have a fitted effect of over 40% in size;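 as to viability (% of control): plate controls were DMSO vehicle wells for no effect and blank wells for full effect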
# Conditions: UCSD-AML1 AML cells viability, CellTiter-Glo, 48 h; series mostly up to 46 µM; viability (% of control): at the top concentration
# Outline: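 First, 500 cells per well were seeded; next, drugs were pinned as 11-point doses; then plates sat 48 hr in the incubator; finally CellTiter-Glo was added and luminescence read, with AUC and Z-AUC computed.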
# Potency is read from the fitted curve at half-maximal effect.
Compound,viability (% of control),Potency
CN1CCN(c2ncc(-c3cc(Cl)cc(Cl)c3Cl)c(N)n2)CC1,107% (inactive),–
Fc1ccc(Cl)cc1-c1nc(Nc2ccncc2)c2nccnc2n1,102% (inactive),–
CCCCCN=C(N)N/N=C/c1c[nH]c2ccc(OC)cc12,–,16600 nM (active)
O=[N+]([O-])c1cn2c(n1)OC[C@@H](OCc1ccc(OC(F)(F)F)cc1)C2,107% (inactive),–
CN1CCN2c3ncccc3Cc3ccccc3C2C1 (stereo unspecified),103% (inactive),–
C=C1c2cccc(O)c2C(O)=C2C(=O)[C@@]3(O)C(O)=C(C(N)=O)C(=O)[C@@H](N(C)C)[C@@H]3[C@@H](O)[C@H]12,99.7% (inactive),–
O=C1NC(=O)/C(=C/c2ccc3nccnc3c2)S1,89.6% (inactive),–
Cn1c(=O)c2c(ncn2CC(O)CO)n(C)c1=O (stereo unspecified),120% (inactive),–
CCCC1OC2C[C@@H]3[C@H]4CCC5=CC(=O)C=C[C@]5(C)[C@H]4C(O)C[C@]3(C)[C@]2(C(=O)CO)O1 (stereo partly specified),111% (inactive),–
COC(=O)[C@H](Cc1ccccc1)NC(=O)[C@@H](N)CC(=O)O (H-Asp-Phe-OMe),102% (inactive),–
CC1=C(CC(=O)O)c2cc(F)ccc2C1=Cc1ccc(S(C)=O)cc1 (stereo unspecified),117% (inactive),–
NC(=O)Nc1sc(-c2ccc(F)cc2)cc1C(N)=O,–,1860 nM (active)
O=C(O)c1nc(=O)[nH]c(=O)[nH]1,110% [at 15.6 µM] (inactive),–
O=c1[nH]c(=O)n([C@H]2C[C@H](O)[C@@H](CO)O2)cc1I,–,20900 nM (active)
CCCn1c(=O)c2[nH]c(C34CC5CC3C[C@@H](C5)C4)nc2n(CCC)c1=O,109% (inactive),–
O=C(O)C(O)Cc1ccc(O)c(O)c1 (stereo unspecified),104% [at 92.2 µM] (inactive),–
Cc1ccc(C(C)(O)c2nc3ccccc3s2)c(C)c1 (stereo unspecified),103% (inactive),–
N#Cc1ccnc(Nc2cc(C3CCN(C4COC4)CC3)cc(N3CCC(F)(F)C3)n2)c1,–,2950 nM (active)

Compound,viability (% of control),Potency
COC(c1ccccc1)(c1ccccc1)[C@H](Oc1nc(C)cc(C)n1)C(=O)O,7.14% (inactive),–
COc1cc(OC)c(C(=O)CCCN2CCCC2)c(OC)c1,112% (inactive),–
COc1ccc(C=Cc2cc(OC)c(OC)c(OC)c2)cc1NC(=O)[C@H](N)CO,–,372 nM (active)
CC[C@H](C=C[C@@H](C)[C@H]1CC[C@H]2[C@@H]3CC=C4C[C@@H](O)CC[C@]4(C)[C@@H]3CC[C@]12C)C(C)C,108% [at 15.6 µM] (inactive),–
C=Cc1c(C)c2cc3nc(cc4[nH]c(cc5nc(cc1[nH]2)C(C)=C5CCC(=O)O)c(CCC(=O)OC)c4C)[C@@]1(C)C3=CC=C(C(=O)OC)[C@H]1C(=O)OC,106% (inactive),–
CN1C(=O)c2sccc2N(C)c2nc(Nc3ccc(S(N)(=O)=O)cc3)ncc21,–,2350 nM (active)
Cc1ccc(S(=O)(=O)NC(=O)NN2CC3CCCC3C2)cc1 (stereo unspecified),110% (inactive),–
O=C1NCCc2[nH]c(-c3ccncc3)cc21,–,2630 nM (active)
O=[N+]([O-])c1ccc(Nc2ccccc2-c2ccccc2)c2nonc12,107% (inactive),–
Cc1ccc(C(=O)Nc2ccc(CN3CCN(C)CC3)c(C(F)(F)F)c2)cc1C#Cc1cnc2cccnn12,–,2630 nM (active)
O=c1c(O)c(-c2ccc(O)cc2)oc2cc(O)cc(O)c12,93.5% (inactive),–
C#CCN[C@@H]1CCc2ccccc21,110% (inactive),–
O=C(O)c1ccc(-c2c[nH]c3ncc(-c4ccccc4)cc23)cc1C1CCCC1,93% (inactive),–
CC(=O)NC(CS)C(=O)O (stereo unspecified),104% (inactive),–
C[C@H](CCC(=O)O)[C@H]1CCC2C3C[C@H](O)[C@@H]4C[C@H](O)CC[C@]4(C)C3CC[C@@]21C (stereo partly specified),110% (inactive),–
O=S(=O)(O)CCSSCCS(=O)(=O)O,108% (inactive),–
CCOc1ccccc1N=Nc1c(C)[nH]n(-c2nc(-c3ccccc3)cs2)c1=O,107% (inactive),–
Cc1cc2c(cc1CC(=O)c1sccc1S(=O)(=O)Nc1onc(C)c1Cl)OCO2,58.8% (inactive),–
